Assay results taken from PMC7862700, “An all-to-all approach to the identification of sequence-specific readers for epigenetic DNA modifications on cytosine”.

How the values were obtained:
Assay in all cases: DAPPL (digital affinity profiling via proximity ligation, sequencing); 10 mM Tris-HCl pH 7.5, 50 mM NaCl, 1 mM DTT, 4% glycerol, room temperature, 30 min; GST-TFs on glutathione beads, 16-mer random dsDNA library, 0.1% formaldehyde crosslink after washing; high values mean tight binding
Conditions in all cases: protein: recombinant; tags: N-terminal GST; dsDNA, one strand shown
ERF = target: T1, ERF (Homo sapiens, UniProt P50548 1-548)
T1 sequence: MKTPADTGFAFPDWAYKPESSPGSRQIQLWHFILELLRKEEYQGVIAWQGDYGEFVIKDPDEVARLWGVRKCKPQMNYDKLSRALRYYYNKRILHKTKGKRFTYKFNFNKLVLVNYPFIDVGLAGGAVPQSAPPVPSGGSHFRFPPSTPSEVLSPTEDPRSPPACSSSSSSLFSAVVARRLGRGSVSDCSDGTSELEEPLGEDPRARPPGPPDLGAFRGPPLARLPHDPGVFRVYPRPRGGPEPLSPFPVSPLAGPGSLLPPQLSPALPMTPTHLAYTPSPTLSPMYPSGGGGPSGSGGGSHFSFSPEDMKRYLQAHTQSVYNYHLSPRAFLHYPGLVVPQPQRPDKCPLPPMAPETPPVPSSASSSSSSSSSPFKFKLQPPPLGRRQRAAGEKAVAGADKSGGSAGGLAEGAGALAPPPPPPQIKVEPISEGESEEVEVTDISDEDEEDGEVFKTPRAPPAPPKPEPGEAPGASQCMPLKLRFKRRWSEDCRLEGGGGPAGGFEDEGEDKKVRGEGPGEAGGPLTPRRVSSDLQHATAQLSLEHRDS
How it was run: (§1)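 Yeast served to express human transcription factors as GST fusions, which were then captured on glutathione beads and labelled with DNA barcodes. Pooled with a tag-only sample, they were incubated with 200 nmole of a 16-mer random double-stranded DNA library for 30 min at room temperature in Tris/NaCl/DTT/glycerol buffer, washed, crosslinked with 0.1% formaldehyde, ligated by proximity, amplified by PCR and sequenced. Dividing each hexamer's read frequency for a factor by its frequency for the tag-only sample gives the binding signal.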

ETV3L = target: T2, ETV3L (Homo sapiens, UniProt Q6ZN32 1-361)
T2 sequence: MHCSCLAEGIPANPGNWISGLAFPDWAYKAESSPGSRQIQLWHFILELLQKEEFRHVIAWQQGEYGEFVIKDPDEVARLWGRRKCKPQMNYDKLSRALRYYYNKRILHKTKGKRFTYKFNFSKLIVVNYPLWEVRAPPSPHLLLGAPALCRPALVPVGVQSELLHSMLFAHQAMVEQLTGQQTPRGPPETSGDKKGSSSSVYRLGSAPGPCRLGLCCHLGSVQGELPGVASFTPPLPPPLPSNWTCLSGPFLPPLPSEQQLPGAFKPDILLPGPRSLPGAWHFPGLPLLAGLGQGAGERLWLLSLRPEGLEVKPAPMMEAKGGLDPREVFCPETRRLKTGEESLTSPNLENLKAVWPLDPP
How it was run: as §1

ETS2 = target: T3, ETS2 (Homo sapiens, UniProt P15036 1-469)
T3 sequence: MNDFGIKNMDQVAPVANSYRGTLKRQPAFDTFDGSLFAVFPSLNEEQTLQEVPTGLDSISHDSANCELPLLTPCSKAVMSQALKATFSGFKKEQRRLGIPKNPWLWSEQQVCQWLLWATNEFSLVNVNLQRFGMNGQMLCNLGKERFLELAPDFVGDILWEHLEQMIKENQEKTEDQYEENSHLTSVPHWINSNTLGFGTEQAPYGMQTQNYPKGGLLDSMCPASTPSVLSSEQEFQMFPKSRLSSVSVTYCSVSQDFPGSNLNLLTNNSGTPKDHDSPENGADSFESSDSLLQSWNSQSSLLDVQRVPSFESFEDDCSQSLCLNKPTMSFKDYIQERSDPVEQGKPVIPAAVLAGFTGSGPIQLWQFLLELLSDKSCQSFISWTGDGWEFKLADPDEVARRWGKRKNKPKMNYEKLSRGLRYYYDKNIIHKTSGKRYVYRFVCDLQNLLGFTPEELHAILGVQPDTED
How it was run: as §1

SPDEF = target: T4, SPDEF (Homo sapiens, UniProt O95238 1-335)
T4 sequence: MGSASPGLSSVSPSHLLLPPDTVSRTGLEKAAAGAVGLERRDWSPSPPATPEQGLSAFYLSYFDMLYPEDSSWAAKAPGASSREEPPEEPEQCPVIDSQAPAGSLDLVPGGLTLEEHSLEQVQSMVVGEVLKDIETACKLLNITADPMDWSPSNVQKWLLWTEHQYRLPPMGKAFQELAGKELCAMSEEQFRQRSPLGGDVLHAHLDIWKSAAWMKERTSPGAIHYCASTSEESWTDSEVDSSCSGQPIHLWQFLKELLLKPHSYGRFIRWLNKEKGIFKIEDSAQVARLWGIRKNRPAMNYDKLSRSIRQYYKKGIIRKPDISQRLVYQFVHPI
How it was run: as §1

ETV7 = target: T5, ETV7 (Homo sapiens, UniProt Q9Y603 1-341)
T5 sequence: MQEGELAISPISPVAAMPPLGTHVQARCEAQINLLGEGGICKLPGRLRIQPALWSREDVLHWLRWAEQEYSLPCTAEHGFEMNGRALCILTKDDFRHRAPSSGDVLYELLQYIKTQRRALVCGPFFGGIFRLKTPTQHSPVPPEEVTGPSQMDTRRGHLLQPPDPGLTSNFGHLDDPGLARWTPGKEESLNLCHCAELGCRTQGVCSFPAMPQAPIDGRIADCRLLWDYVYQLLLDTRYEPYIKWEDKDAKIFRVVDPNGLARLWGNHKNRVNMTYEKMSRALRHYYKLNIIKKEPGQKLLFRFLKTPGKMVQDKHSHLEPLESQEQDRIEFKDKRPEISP
How it was run: as §1

ELF5 = target: T6, ELF5 (Homo sapiens, UniProt Q9UKW6-2 1-255)
T6 sequence: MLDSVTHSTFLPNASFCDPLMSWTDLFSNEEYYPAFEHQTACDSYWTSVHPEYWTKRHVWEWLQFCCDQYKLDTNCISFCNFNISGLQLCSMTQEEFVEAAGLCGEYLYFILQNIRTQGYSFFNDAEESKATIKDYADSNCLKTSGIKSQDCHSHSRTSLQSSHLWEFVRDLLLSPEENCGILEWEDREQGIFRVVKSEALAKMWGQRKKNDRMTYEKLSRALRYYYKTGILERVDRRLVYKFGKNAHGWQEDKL
How it was run: as §1

ETV3 = target: T7, ETV3 (Homo sapiens, UniProt P41162-2 1-143)
T7 sequence: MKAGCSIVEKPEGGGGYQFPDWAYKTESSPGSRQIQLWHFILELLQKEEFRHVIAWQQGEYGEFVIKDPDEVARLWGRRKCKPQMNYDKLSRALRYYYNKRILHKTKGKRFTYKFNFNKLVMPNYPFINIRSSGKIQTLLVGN
How it was run: as §1

ETV6 = ETV6 (Homo sapiens, UniProt P41212 1-452)
Chain of ETV6 (P41212 whole entry): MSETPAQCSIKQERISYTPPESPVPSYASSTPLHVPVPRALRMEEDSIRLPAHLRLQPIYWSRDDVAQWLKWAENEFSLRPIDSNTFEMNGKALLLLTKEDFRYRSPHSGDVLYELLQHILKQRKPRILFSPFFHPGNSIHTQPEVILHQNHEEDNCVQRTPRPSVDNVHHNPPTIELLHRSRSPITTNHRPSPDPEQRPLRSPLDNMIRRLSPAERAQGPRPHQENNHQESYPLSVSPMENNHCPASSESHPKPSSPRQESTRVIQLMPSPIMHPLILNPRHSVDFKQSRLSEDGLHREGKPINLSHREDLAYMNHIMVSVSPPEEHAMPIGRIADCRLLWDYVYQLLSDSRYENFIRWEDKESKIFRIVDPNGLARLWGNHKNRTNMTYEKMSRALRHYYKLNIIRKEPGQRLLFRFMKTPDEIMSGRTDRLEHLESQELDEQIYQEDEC
How it was run: as §1

Sequence | binding signal (ERF) | binding signal (ETV3L) | binding signal (ETS2) | binding signal (SPDEF) | binding signal (ETV7) | binding signal (ELF5) | binding signal (ETV3) | binding signal (ETV6)
CCCCCT | 1.38 fold enrichment (6-mer frequency, TF over GST control) | 1.23 fold enrichment (6-mer frequency, TF over GST control) | 1.14 fold enrichment (6-mer frequency, TF over GST control) | 1.05 fold enrichment (6-mer frequency, TF over GST control) | 1.17 fold enrichment (6-mer frequency, TF over GST control) | 1.37 fold enrichment (6-mer frequency, TF over GST control) | 1.27 fold enrichment (6-mer frequency, TF over GST control) | 1.15 fold enrichment (6-mer frequency, TF over GST control)
AATGAG | 1.2 fold enrichment (6-mer frequency, TF over GST control) | 1.1 fold enrichment (6-mer frequency, TF over GST control) | 1.2 fold enrichment (6-mer frequency, TF over GST control) | 1.01 fold enrichment (6-mer frequency, TF over GST control) | 1.15 fold enrichment (6-mer frequency, TF over GST control) | 1.17 fold enrichment (6-mer frequency, TF over GST control) | 1.13 fold enrichment (6-mer frequency, TF over GST control) | 1.32 fold enrichment (6-mer frequency, TF over GST control)
CCTGAT | 1.5 fold enrichment (6-mer frequency, TF over GST control) | 1.36 fold enrichment (6-mer frequency, TF over GST control) | 1.46 fold enrichment (6-mer frequency, TF over GST control) | 1.59 fold enrichment (6-mer frequency, TF over GST control) | 1.29 fold enrichment (6-mer frequency, TF over GST control) | 1.64 fold enrichment (6-mer frequency, TF over GST control) | 1.43 fold enrichment (6-mer frequency, TF over GST control) | 1.41 fold enrichment (6-mer frequency, TF over GST control)
AGCTCC | 1.24 fold enrichment (6-mer frequency, TF over GST control) | 1.25 fold enrichment (6-mer frequency, TF over GST control) | 1.33 fold enrichment (6-mer frequency, TF over GST control) | 1.4 fold enrichment (6-mer frequency, TF over GST control) | 1.17 fold enrichment (6-mer frequency, TF over GST control) | 1.2 fold enrichment (6-mer frequency, TF over GST control) | 1.22 fold enrichment (6-mer frequency, TF over GST control) | 1.32 fold enrichment (6-mer frequency, TF over GST control)
TACATA | 1.33 fold enrichment (6-mer frequency, TF over GST control) | 1.1 fold enrichment (6-mer frequency, TF over GST control) | 1.27 fold enrichment (6-mer frequency, TF over GST control) | 1.2 fold enrichment (6-mer frequency, TF over GST control) | 1.31 fold enrichment (6-mer frequency, TF over GST control) | 1.16 fold enrichment (6-mer frequency, TF over GST control) | 1.21 fold enrichment (6-mer frequency, TF over GST control) | 1.21 fold enrichment (6-mer frequency, TF over GST control)
GGTATT | 1.2 fold enrichment (6-mer frequency, TF over GST control) | 1.18 fold enrichment (6-mer frequency, TF over GST control) | 1.2 fold enrichment (6-mer frequency, TF over GST control) | 1.27 fold enrichment (6-mer frequency, TF over GST control) | 1.24 fold enrichment (6-mer frequency, TF over GST control) | 1.16 fold enrichment (6-mer frequency, TF over GST control) | 1.12 fold enrichment (6-mer frequency, TF over GST control) | 1.24 fold enrichment (6-mer frequency, TF over GST control)
GTCTTT | 1.27 fold enrichment (6-mer frequency, TF over GST control) | 1.27 fold enrichment (6-mer frequency, TF over GST control) | 1.26 fold enrichment (6-mer frequency, TF over GST control) | 1.17 fold enrichment (6-mer frequency, TF over GST control) | 1.28 fold enrichment (6-mer frequency, TF over GST control) | 1.31 fold enrichment (6-mer frequency, TF over GST control) | 1.26 fold enrichment (6-mer frequency, TF over GST control) | 1.24 fold enrichment (6-mer frequency, TF over GST control)
AAATTG | 1.3 fold enrichment (6-mer frequency, TF over GST control) | 1.29 fold enrichment (6-mer frequency, TF over GST control) | 1.22 fold enrichment (6-mer frequency, TF over GST control) | 1.19 fold enrichment (6-mer frequency, TF over GST control) | 1.25 fold enrichment (6-mer frequency, TF over GST control) | 1.22 fold enrichment (6-mer frequency, TF over GST control) | 1.28 fold enrichment (6-mer frequency, TF over GST control) | 1.34 fold enrichment (6-mer frequency, TF over GST control)
CTCTTT | 1.39 fold enrichment (6-mer frequency, TF over GST control) | 1.53 fold enrichment (6-mer frequency, TF over GST control) | 1.41 fold enrichment (6-mer frequency, TF over GST control) | 1.53 fold enrichment (6-mer frequency, TF over GST control) | 1.5 fold enrichment (6-mer frequency, TF over GST control) | 1.42 fold enrichment (6-mer frequency, TF over GST control) | 1.53 fold enrichment (6-mer frequency, TF over GST control) | 1.4 fold enrichment (6-mer frequency, TF over GST control)
CGTACT | 1.27 fold enrichment (6-mer frequency, TF over GST control) | 1.1 fold enrichment (6-mer frequency, TF over GST control) | 1.23 fold enrichment (6-mer frequency, TF over GST control) | 1.11 fold enrichment (6-mer frequency, TF over GST control) | 1.1 fold enrichment (6-mer frequency, TF over GST control) | 1.2 fold enrichment (6-mer frequency, TF over GST control) | 1.2 fold enrichment (6-mer frequency, TF over GST control) | 1.2 fold enrichment (6-mer frequency, TF over GST control)
ATTGGT | 1.21 fold enrichment (6-mer frequency, TF over GST control) | 1.24 fold enrichment (6-mer frequency, TF over GST control) | 1.34 fold enrichment (6-mer frequency, TF over GST control) | 1.26 fold enrichment (6-mer frequency, TF over GST control) | 1.27 fold enrichment (6-mer frequency, TF over GST control) | 1.19 fold enrichment (6-mer frequency, TF over GST control) | 1.24 fold enrichment (6-mer frequency, TF over GST control) | 1.13 fold enrichment (6-mer frequency, TF over GST control)
ATATAA | 1.16 fold enrichment (6-mer frequency, TF over GST control) | 1.23 fold enrichment (6-mer frequency, TF over GST control) | 1.2 fold enrichment (6-mer frequency, TF over GST control) | 1.19 fold enrichment (6-mer frequency, TF over GST control) | 1.16 fold enrichment (6-mer frequency, TF over GST control) | 1.16 fold enrichment (6-mer frequency, TF over GST control) | 1.27 fold enrichment (6-mer frequency, TF over GST control) | 1.25 fold enrichment (6-mer frequency, TF over GST control)
TTTTAC | 1.3 fold enrichment (6-mer frequency, TF over GST control) | 1.32 fold enrichment (6-mer frequency, TF over GST control) | 1.44 fold enrichment (6-mer frequency, TF over GST control) | 1.32 fold enrichment (6-mer frequency, TF over GST control) | 1.52 fold enrichment (6-mer frequency, TF over GST control) | 1.27 fold enrichment (6-mer frequency, TF over GST control) | 1.45 fold enrichment (6-mer frequency, TF over GST control) | 1.33 fold enrichment (6-mer frequency, TF over GST control)
ACTACC | 1.72 fold enrichment (6-mer frequency, TF over GST control) | 1.6 fold enrichment (6-mer frequency, TF over GST control) | 1.7 fold enrichment (6-mer frequency, TF over GST control) | 1.61 fold enrichment (6-mer frequency, TF over GST control) | 1.55 fold enrichment (6-mer frequency, TF over GST control) | 1.76 fold enrichment (6-mer frequency, TF over GST control) | 1.7 fold enrichment (6-mer frequency, TF over GST control) | 1.74 fold enrichment (6-mer frequency, TF over GST control)
TTACTT | 1.49 fold enrichment (6-mer frequency, TF over GST control) | 1.37 fold enrichment (6-mer frequency, TF over GST control) | 1.48 fold enrichment (6-mer frequency, TF over GST control) | 1.45 fold enrichment (6-mer frequency, TF over GST control) | 1.43 fold enrichment (6-mer frequency, TF over GST control) | 1.54 fold enrichment (6-mer frequency, TF over GST control) | 1.58 fold enrichment (6-mer frequency, TF over GST control) | 1.62 fold enrichment (6-mer frequency, TF over GST control)
